Source: PubChem BioAssay
Rows were chosen to be rich in hits. Some 7.9% of all compounds tested hit in one or more screens of this group.
KB-V1 MDR tox: kills drug-selected multidrug resistant KB-V1 cells; KB-V1 MDR cells viability, CellTiter-Glo, 72 h; hit rate 3.4% among 400,000; Potency, µM (titrated, usually from 46.1 µM), usual class: cytotoxic; AID 1347076; also: nearly all actives have a fitted effect of over 60% in size
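KB-V1, DMEM (no phenol red) + 10% FBS; cpd pin-transferred, titration series; 72 h, 37 degrees C; CellTiter-Glo, luminescence. Data normalized, curve-fit.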
HT1080-NT tox: kills 2HG-producing HT-1080-NT fibrosarcoma cells; Potency, µM (top dose mostly 46.1 µM), actives largely listed as cytotoxic; HT-1080-NT fibrosarcoma viability, CellTiter-Glo ATP luminescence, 48 h; hit rate 1.6% among 360,000;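 also: NT is the 2HG producing partner of a matched IDH1 knockdown line; nearly all actives have a fitted effect of over 55% in size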
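Read-out is CellTiter-Glo luminescence after 10 minutes at room temperature, following 48 hours' compound treatment of HT-1080-NT cells (750 cells/well, RPMI, 5% FBS, 37 degrees C).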
HT1080 IDH1KD tx: toxicity to HT-1080 IDH1 knockdown cells (counter line); AID 686971; HT-1080 IDH1 knockdown viability, ATP luminescence, 48 h; Potency, µM (series often up to 46.1 µM), most hits filed as cytotoxic; hit rate 2% among 360,000
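Knockdown cells (IDH1KD HT-1080) received compounds 2 h after plating at 750 cells/well and were kept 48 h at 37 °C in 5% FBS RPMI. A CellTiter-Glo luminescence read gave % activity for curve fitting.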
MCF10A rereplic: induces DNA re-replication in MCF 10a normal breast cells. hit rate 2.9% among 350,000. AID 624296. MCF 10A DNA re-replication, Hoechst nuclear intensity, 48 h. Potency, µM (highest dose often 46.1 µM), hits mostly activators; also: nearly all actives have a fitted effect of over 50% in size
SW480 rerep: DNA re-replication induction in SW480 cells | Potency, µM (series often up to 46.1 µM), most hits filed as activators | AID 624297 | hit rate 1.8% among 340,000 | SW480 DNA re-replication, Hoechst DNA content imaging, 48 h; also: nearly all actives have a fitted effect of over 55% in size
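Image-based read-out: total Hoechst fluorescence of nuclei (405 nm excitation, 500-530 nm emission), with hits raising the fraction of high-intensity nuclei. SW480 colon cells incubated 48 hr with compounds at 37 C.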
KB-3-1 cytotox: KB-3-1 parental cell cytotoxicity | KB-3-1 viability, CellTiter-Glo ATP luminescence, 72 h | Potency, µM (series often up to 46.1 µM), most hits filed as cytotoxic | hit rate 1.4% among 400,000; also: nearly all actives have a fitted effect of over 60% in size
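Screening of KB-3-1 cells (DMEM, 10% FBS, phenol-red free) ran from lowest to highest compound concentration; after 72 h at 37 °C viability was read luminescently and curves fitted.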
Large screens that a line does not name were inactive. Calls follow the shape of the dose curve; as a rule, active = well fitted curve in the direction sought with a large enough effect; inconclusive = small, poorly fitted or top-dose-only effect, or another doubt; inactive = no such curve, though single readings can be large; an effect the other way counts as inactive or inconclusive.

COc1ccc(NS(=O)(=O)c2cccc(NC(=O)CCC(=O)c3cccs3)c2)cc1	none
O=C(Cc1n[nH]c(=O)c2ccccc12)N/N=C/c1cc2c(cc1Cl)OCO2	MCF10A rereplic 18µM, SW480 rerep inconclusive
COc1ccc(/C=N/n2cnc3scc(-c4cccs4)c3c2=O)cc1OC	none
Cc1ccnc(NC(=S)N2CCN(c3ccc(O)cc3)CC2)c1	none (no result: HT1080-NT tox, HT1080 IDH1KD tx, MCF10A rereplic, SW480 rerep)
COc1ccccc1NC(=S)N/N=C/c1cccc(C)c1	KB-V1 MDR tox inconclusive, MCF10A rereplic inconclusive, SW480 rerep inconclusive, KB-3-1 cytotox 15µM
c1ccc(CCc2nn3c(Cn4cnc5ccccc54)nnc3s2)cc1	KB-V1 MDR tox 18µM, HT1080 IDH1KD tx inconclusive, KB-3-1 cytotox inconclusive
C[C@H]1CN([C@@H](C)CO)C(=O)Cc2cc(NC(=O)CCC(F)(F)F)ccc2O[C@H]1CN(C)C(=O)Nc1ccc(F)cc1	none
N#CC1=C(N)Oc2cc3ccccc3cc2C1c1cccnc1 (configuration not stated)	KB-V1 MDR tox inconclusive, HT1080-NT tox 6.5µM, HT1080 IDH1KD tx 5.8µM, MCF10A rereplic 7.1µM, SW480 rerep 18µM, KB-3-1 cytotox 5.8µM
CCOc1ccccc1NC(=O)Nc1ccc(Cl)cc1	KB-V1 MDR tox 23µM, SW480 rerep inconclusive, KB-3-1 cytotox 23µM
CCN(Cc1cccs1)c1ncnc2ccc(-c3ccc4c(c3)OCO4)cc12	none (no result: HT1080-NT tox, HT1080 IDH1KD tx, MCF10A rereplic, SW480 rerep)
COCc1[nH]nc2c1C(c1ccnc3ccccc13)C(C#N)=C(N)O2 (configuration not stated)	MCF10A rereplic inconclusive, SW480 rerep 16µM
CCOCCCn1c(=N)c(C(=O)NCc2cccnc2)cc2c(=O)n3ccccc3nc21	none (no result: HT1080-NT tox, HT1080 IDH1KD tx, MCF10A rereplic, SW480 rerep)
c1ccc(-n2nnnc2Sc2ncnc3sc4c(c23)CCCC4)cc1	MCF10A rereplic 21µM, SW480 rerep inconclusive
CCCc1c(-c2cccc(Br)c2)ncn1Cc1cccc(-c2ccccc2)c1	KB-V1 MDR tox 16.4µM, HT1080-NT tox inconclusive, HT1080 IDH1KD tx inconclusive, KB-3-1 cytotox inconclusive (no result: MCF10A rereplic, SW480 rerep)
COc1ccc(C(CNc2ccc(S(=O)(=O)N3CCN(C)CC3)cc2[N+](=O)[O-])N(C)C)cc1 (configuration not stated)	KB-V1 MDR tox inconclusive
COc1ccc(C2=NNC(=O)CC2)cc1	KB-V1 MDR tox inconclusive, SW480 rerep inconclusive
OCC[C@H]1C[C@@H](O)[C@H](O)[C@@]2(Cc3ccccc3O2)O1	none
COc1cccc(C(N)c2nc(-c3csc4ccccc34)cs2)c1 (configuration not stated)	KB-V1 MDR tox 8.2µM, HT1080-NT tox inconclusive, HT1080 IDH1KD tx inconclusive, KB-3-1 cytotox 7.3µM (no result: MCF10A rereplic, SW480 rerep)
C/C=C/c1ccc(OCCCCOc2ccc(OC)cc2)c(OC)c1	none
COc1ccc(NC(=O)c2sc3nc(N4CCCC4)c4c(c3c2N)CC(C)(C)OC4)c(OC)c1	MCF10A rereplic inconclusive, SW480 rerep 2.9µM
COc1cc(OC)cc(-c2c(-c3cccs3)c3cc(-c4cnc(N)nc4)ccc3n2C)c1	KB-V1 MDR tox inconclusive, HT1080-NT tox inconclusive, HT1080 IDH1KD tx inconclusive, MCF10A rereplic 23µM, SW480 rerep inconclusive, KB-3-1 cytotox inconclusive
O=C(COc1ccccc1)Nc1ccc(-c2nnc(-c3ccco3)o2)cc1	HT1080-NT tox 9.2µM, HT1080 IDH1KD tx 12µM
CCN1CCN(CCC(=O)Nc2ccc(Br)c(C)c2)CC1	MCF10A rereplic inconclusive, SW480 rerep inconclusive
Cc1cc2[nH]c(=O)c(=O)[nH]c2cc1S(=O)(=O)Nc1cccc(Cl)c1C	none
Cc1cc(N/N=C/c2ccc3c(c2)OCO3)nc2ccccc12	MCF10A rereplic 16.4µM, SW480 rerep inconclusive
CC(C)(C)c1cc(OC(=O)c2ccncc2)ccc1O	none
CC(=O)N1N=C(c2ccc(C)cc2)CC1c1ccco1 (configuration not stated)	MCF10A rereplic inconclusive
O=C(Nc1nccs1)c1cc2c(s1)-c1ccccc1OC2	MCF10A rereplic 9.2µM, SW480 rerep 16µM, KB-3-1 cytotox inconclusive
Cc1nc2c(sc3nc(N4CCOCC4)c4c(c32)CC(C)(C)OC4)c(-c2ccc(Cl)cc2)c1C(=O)O	MCF10A rereplic 0.46µM, SW480 rerep 5.2µM, KB-3-1 cytotox inconclusive
COc1ccc2nc(NCc3ccccc3)[nH]c2c1	KB-V1 MDR tox inconclusive, HT1080-NT tox inconclusive, HT1080 IDH1KD tx inconclusive, MCF10A rereplic 18µM, SW480 rerep 15µM, KB-3-1 cytotox 9.2µM
Cc1ccc2cc(C)c(SCC(=O)Nc3ccc(S(=O)(=O)N4CCCC4)cc3)nc2c1	none
Cc1ccc(NC(=O)NC2CC(=O)N(c3ccc4c(c3)OCCO4)C2)cc1F (configuration not stated)	none
C=CCNC(=O)CSc1nc2sc3c(c2c(=O)n1CCCOC)CCC3	MCF10A rereplic 6.5µM
C#CCOCCOCCOCCNc1nc(N2CCN(C(=O)CCCCCCCCCCNC(=O)Cn3cc(C[C@@H](C)O)nn3)CC2)nc(N2CCN(C(=O)CCCCCCCCCCNC(=O)[C@@H](CCC(=O)O)n3cc(CCCCCN)nn3)CC2)n1	none
O=C(NCC(c1cccs1)N1CCOCC1)c1ccccc1NS(=O)(=O)c1ccc(Cl)c([N+](=O)[O-])c1 (configuration not stated)	KB-V1 MDR tox inconclusive, MCF10A rereplic 14.6µM
C=CCSC1=NC(=O)/C(=C/c2cccs2)S1	MCF10A rereplic 18.4µM
COc1ccc(OC)c(NC(=O)C2CCN(Cc3cnn(-c4ccccc4)c3-n3cccc3)CC2)c1	KB-V1 MDR tox 8.2µM, HT1080 IDH1KD tx inconclusive, SW480 rerep inconclusive
O=C([C@@H]1CC=C[C@@H]2CCN(C3CC3)C(=O)[C@@H]21)N1CCOCC1	none (no result: HT1080-NT tox, HT1080 IDH1KD tx, MCF10A rereplic, SW480 rerep)
CCCCCCCCCCCCCC[N+](C)(C)C	SW480 rerep inconclusive (no result: KB-V1 MDR tox, HT1080-NT tox, HT1080 IDH1KD tx, KB-3-1 cytotox)
C/C(=N\Nc1ncc(Cl)cc1Cl)c1ccccn1	KB-V1 MDR tox inconclusive, HT1080-NT tox inconclusive, HT1080 IDH1KD tx 0.231µM, KB-3-1 cytotox inconclusive
CC(NS(=O)(=O)c1ccc2c(c1)CCN2C(=O)CCCC(=O)O)c1ccccc1 (configuration not stated)	none (no result: HT1080-NT tox, HT1080 IDH1KD tx, MCF10A rereplic, SW480 rerep)
COc1ccccc1CCn1cnc(Cc2ccccc2)c1C(C)C	KB-V1 MDR tox 13µM, HT1080-NT tox inconclusive, HT1080 IDH1KD tx inconclusive, KB-3-1 cytotox inconclusive (no result: MCF10A rereplic, SW480 rerep)
Cn1nc(C(F)(F)F)c2cc(C(=O)Nc3ccc(F)cc3)sc21	MCF10A rereplic inconclusive
O=C(C[n+]1ccccc1Cl)c1ccc(O)c(O)c1	KB-3-1 cytotox inconclusive (no result: HT1080-NT tox, HT1080 IDH1KD tx, MCF10A rereplic, SW480 rerep)
CC(OC(=O)CC1CCCC1)C(=O)Nc1ccc(Cl)cn1 (configuration not stated)	none
COc1cccc2c3cccc(OC)c3c3[nH]cnc3c12	KB-V1 MDR tox inconclusive, HT1080 IDH1KD tx 20.6µM, MCF10A rereplic 20.6µM, SW480 rerep inconclusive, KB-3-1 cytotox inconclusive
Cc1ccc(C(=O)c2cn(Cc3ccccc3)c3nc(C)ccc3c2=O)cc1	none (no result: HT1080-NT tox, HT1080 IDH1KD tx, MCF10A rereplic, SW480 rerep)
CC(C)(C)c1ccccc1OCC(=O)Nc1ccccc1C(=O)NCc1cccnc1	KB-V1 MDR tox 18.4µM, HT1080-NT tox inconclusive, HT1080 IDH1KD tx inconclusive, MCF10A rereplic inconclusive
